About 83,000 compounds went through this panel and 20% of them were active in at least one assay; those are over-represented in the sample as a whole.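 Negative percent growth values reflect cell death: -40 means 40% of the cells present at the start died, and -100 means all died.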 Values without a mark were called inactive. The source made the active and inactive calls. Rule for the calls: active = growth percent below 10; inactive = the rest.
Key:
Assay in all cases: NCI-60 one-dose screen, 48 h (100 = growth as untreated, 0 = no growth, -100 = all killed)
Conditions in all cases: 10 µM unless noted
SR leukemia = test system: SR leukemia
RPMI-8226 leukemia = test system: RPMI-8226 leukemia
OVCAR-8 ovarian = test system: OVCAR-8 ovarian
OVCAR-5 ovarian = test system: OVCAR-5 ovarian
OVCAR-4 ovarian = test system: OVCAR-4 ovarian
SK-OV-3 ovarian = test system: SK-OV-3 ovarian
IGROV1 ovarian = test system: IGROV1 ovarian
HS 578T breast = test system: HS 578T breast
NCI/ADR-RES ovarian = test system: NCI/ADR-RES ovarian
OVCAR-3 ovarian = test system: OVCAR-3 ovarian

SMILES	growth (SR leukemia)	growth (RPMI-8226 leukemia)	growth (OVCAR-8 ovarian)	growth (OVCAR-5 ovarian)	growth (OVCAR-4 ovarian) [%]	growth (SK-OV-3 ovarian) [%]	growth (IGROV1 ovarian)	growth (HS 578T breast)	growth (NCI/ADR-RES ovarian)	growth (OVCAR-3 ovarian) [%]
FC(F)(F)c1cccc([Si](F)(c2cccc(C(F)(F)F)c2)c2cccc(C(F)(F)F)c2)c1	74%	52.3%	91.5%	91.3%	65.9	99	82.5%	85.3%	72.6%	
CCOC(=O)C1CN(Cc2ccccc2)C(=O)C1=O (stereo not drawn)	27%	95.6%	107%	95.2%	91.9	107	109%		109%	105
O=C(CSc1nnc(-c2ccc(Cl)cc2)o1)Nc1ccc(C(=O)/C=C/c2ccccc2)cc1	60.4%	68.7%	97.3%	106%	101	117	95.7%		88.1%	108
COc1cc2c(/C=C3/C(=O)Nc4ccc(O)cc43)c(Cl)n(Cc3cc(OC)c(OC)c(OC)c3)c2cc1C	-38.1% (active)	-22.9% (active)	22.3%	74.1%	21.8	38.5	26.9%	4.73% (active)	9.32% (active)	
O=C(NCCNc1nccc(-c2c(-c3cccc(O)c3)nc3sccn23)n1)Nc1cccc(C(F)(F)F)c1	59.2%	-4.81% (active)	41.2%	117%	110	85	65.6%		108%	76.7
Cc1ccc2[nH]c3nc4cccnc4c(C)c3c2c1	2.59% (active)	69.6%	88.3%	59.6%	87.1	88	85.8%		83.2%	99.8
Cc1ccc(-c2cn3cc([N+](=O)[O-])ccc3n2)cc1	75.5%	72.6%	76.7%	109%	78.1	102	71%	97.1%	83.4%	
CCC1S/C(=N\N=C(/C)c2cc3ccccc3o2)N(c2ccccc2)C1=O (stereo not drawn)	15%	65.4%	105%	106%	95.1	116	-12.9% (active)	98.7%	89%	
COc1cc(NC(C)CCCN2C(=O)c3ccccc3C2=O)c2ncccc2c1OC (stereo not drawn)	35.4%	55.5%	85.5%	99.1%	50.8	92.5	63.6%	95.7%	90.6%	
O=C(Nc1ccc(-n2cc(-c3ccncc3)c(-c3ccc(O)c(Cl)c3)n2)cc1)Nc1cc(C(F)(F)F)cc(C(F)(F)F)c1	69.7%	45%	56.4%	75.7%	82.2	81.7	56.3%		55%	33.3
CCOC(=O)c1cnc2c(OC)ccc(OC)c2c1Cl	115%	100%	101%	109%	113	100	117%		110%	
O=C(CSc1nnc(-c2ccccc2)o1)Nc1ccc(C(=O)/C=C/c2ccccc2)cc1	28.8%	2.35% (active)	60.1%	102%	30.9	108	38%	88.5%	53.6%	
COC(=O)c1oc2c(C(C)=O)c(OCCCN(C)C)ccc2c1C	95%	97.2%	111%	101%	96.4	121	30.1%		87.4%	
COC(=O)c1oc2c(C(=O)/C=C/c3ccc(OC)cc3)c(OCCN3CCOCC3)ccc2c1C	-28% (active)	-50.7% (active)	-37.6% (active)	29.8%	16	17.9	-4.01% (active)	-15.1% (active)	9.24% (active)	
O=c1cc(Cl)[nH]c(=O)[nH]1	111%	98.6%	104%	105%	109	85.2	109%	103%	105%	
CN1CCN(Cn2nc(-c3cc(Cl)cc(Cl)c3Cl)n(/N=C/c3ccc(Cl)cc3)c2=S)CC1	38.7%	96.3%	93.5%	96.3%	94.5	101	108%		96.6%	
Cc1cccc[n+]1CCC[n+]1ccccc1C	96.2%	98.8%	105%	109%	110	76.1	107%	109%	106%	
COc1cc(NC(C)CCCN2C(=O)c3ccccc3C2=O)c2nccc(C)c2c1OC (stereo not drawn)	33%	64.3%	91.6%	110%	70.5	107	44.1%		74%	
COc1cc(/C=C/C(=O)c2c(C)n([O-])c3cc(C)c(C)cc3[n+]2=O)cc(OC)c1OC	29%	38.8%	63.2%	111%	73.3	86.6	-21.3% (active)	69%	72%	
CN(C)c1ccc(/C=N/n2c(-c3cc(F)c(Cl)cc3Cl)nn(CN3CCOCC3)c2=S)cc1	83.6%	97.2%	104%	92.8%	106	101	104%	110%	97.3%	
C[C@]12O[C@H]1[C@H](O)c1c(cc(O)c3c1C(=O)c1cccc(O)c1-3)C2=O	93.6%	93.6%	98.1%	106%	92.4	97.9	102%	93.9%	107%	
C#C[C@H](O)/C=C/CCCCCCC#C[C@H](O)CC[C@@H](O)C#CCCCCCC/C=C/[C@@H](O)C#C	-22.8% (active)	21.3%	89.1%	111%	101	105	-37.6% (active)		54.5%	
Nn1c(SCC(=O)Nc2cc(Cl)c(Cl)cc2Cl)nnc1-c1cc(F)c(Cl)cc1Cl	99.5%	132%	97.5%	108%	120	105	55.2%	103%	99.7%	
Nc1nc(Cl)cc(NCc2ccc(CNc3cc(Cl)nc(N)n3)cc2)n1	139%	103%	89.6%	82.5%	59.7	92.5	-31% (active)	100%	103%	
C[C@H]1C=C(C[C@@H](O)CC#CC#CCCCCC[C@@H](O)[C@H]2CCC(=O)O2)C(=O)O1	121%	114%	110%	95.6%	105	95.5	54.1%	117%	95.5%	
S=c1[nH]nc(Cn2c3ccccc3c3ccncc32)o1	99.9%	97.3%	94.2%	102%	96.7	94.5	103%	106%	102%	
COc1ccccc1N1CCN(CCCOc2ccc(OCCCN3CCN(c4ccccc4OC)CC3)c(C(=O)c3cc(OC)c(OC)c(OC)c3)c2)CC1	99.7%	155%	105%	109%	109	100	122%	106%	105%	
O=C(NCCNc1nccc(-c2c(-c3cccc(O)c3)nc3sccn23)n1)c1ccccc1O	63.2%	11.6%	41.3%	88.7%	96.2	60.5	31.6%		73.6%	
O=C(O)c1ccc2nc(-c3ccc(OCCCCCOc4ccc(-c5nc6ccc(C(=O)O)cc6[nH]5)cc4)cc3)[nH]c2c1	120%	123%	49%	9.11% (active)	82.6	48.8	109%		33.1%	
COc1ccc(Cn2cc(COc3ccc4c5ccnc(C)c5n(CCCc5ccccc5)c4c3)nn2)cc1	-29% (active)	-3.72% (active)	61.9%	111%	70.2	95.3	75.3%	77.8%	67%	

— PubChem BioAssay (NCI)
